The list is not random: actives were taken first. Their share in the collection is about 3.9%.
p53null 39C kill: kills p53 null cells at the nonpermissive temperature | H1299 p53-null (neo) cells, 39C, ATPlite viability, 24 h | Potency, µM (titrated, usually from 46.1 µM), actives largely listed as cytotoxic | actives 0.97% (n = 55,000); further: nearly all actives have a fitted effect of over 50% in size
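Luminescent ATP signal reported cell survival after H1299 lines (neo, p53 null; or p53 A138V) received up to 46 uM compound and 24 hr incubation at 39C.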
HTT prom inh: inhibits huntingtin promoter activity; HEK293 HTT promoter firefly luciferase reporter, 24 h; Potency, µM (series often up to 57.5 µM), most hits filed as inhibitors; actives 0.93% (n = 48,000); AID 1508623; further: nearly all actives have a fitted effect of over 50% in size
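Luminescence was read after Dual-Glo reagent and a 10 min room-temperature incubation. Values were normalized to vehicle (0% activity) and zero RLU (-100% activity). Reporter HEK293 cells had been exposed to compounds (up to 57.5 uM final) for 24 h.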
p53null 32C tox: kills p53 null cells at the permissive temperature; Potency, µM (top dose mostly 46.1 µM), most hits filed as cytotoxic; H1299-neo p53 null cells, ATP luminescence, 24 h, 32C; AID 903; actives 0.62% (n = 55,000); further: nearly all actives have a fitted effect of over 55% in size
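AC50 values derive from Hill modelling of qHTS concentration-response data (up to 46 uM) in H1299-neo cells. Cells were treated 24 h at 32C following overnight attachment at 37C; viability was read as cellular ATP.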
HTT-AS promoter: activates huntingtin-antisense promoter activity; Potency, µM (titrated, usually from 57.5 µM), hits mostly activators; actives 0.24% (n = 48,000); HEK293 HTT-AS promoter firefly luciferase reporter, 24 h; response scale: percent change from vehicle, -100% = no light; further: nearly all actives have a fitted effect of over 55% in size
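HEK293 Fluc reporter, 2,500 cells/well, 24 h pre-culture; cpds up to 57.5 uM final, 24 h 37 degrees C; Dual-Glo, 10 min RT; normalized vehicle = 0%, zero RLU = -100%.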
DRV1 agonist: GPR32 (DRV1) agonism, beta-arrestin recruitment; O75388; CHO-K1 GPR32 beta-arrestin PathHunter luminescence, 90 min; zero percent set by DMSO-only wells; activation, % at 76.9 µM; actives 2.5% (n = 48,000); AID 1346428;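 active means activation of at least 60% and not above a set upper limit, about 1 call in 100 departs from these limits; inconclusive means activation of 40% to 60%, or above that upper limit; inactive means activation under 40%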
Target sequence (O75388 whole entry, looked up): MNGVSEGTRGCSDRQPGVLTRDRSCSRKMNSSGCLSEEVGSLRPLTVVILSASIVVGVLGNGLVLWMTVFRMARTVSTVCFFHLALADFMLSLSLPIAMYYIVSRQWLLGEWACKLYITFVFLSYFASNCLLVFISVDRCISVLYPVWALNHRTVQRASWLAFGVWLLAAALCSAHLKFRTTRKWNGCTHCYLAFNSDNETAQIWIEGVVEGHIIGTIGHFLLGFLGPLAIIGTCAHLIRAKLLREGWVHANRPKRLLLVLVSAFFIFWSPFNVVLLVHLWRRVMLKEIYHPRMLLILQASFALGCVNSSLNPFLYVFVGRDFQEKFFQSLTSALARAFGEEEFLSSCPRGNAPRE
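PathHunter beta-arrestin recruitment in CHO-K1 cells stably expressing ProLink-tagged GPR32. Cells were exposed to compound for 90 min at 37 C, then chemiluminescence was read after 1 h detection at ambient temperature; DMSO served as basal control.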
Each line names hits and unclear results; the compound was inactive in the other large screens. Unless noted, the call rests on the fitted dose curve; in most records, active means well fitted curve in the direction sought with a large enough effect; inconclusive means small, poorly fitted or top-dose-only effect, or another doubt; inactive means no such curve, though single readings can be large; an effect the other way counts as inactive or inconclusive.

Cn1cc(C(c2ccccc2)c2ccc(Cl)s2)c2ccccc21 (configuration not stated)	none
Cc1oc(-c2nc3ccccc3n2C)cc1C(=O)c1ccccc1	p53null 39C kill 11µM, p53null 32C tox 6.3µM (no result: HTT prom inh, HTT-AS promoter, DRV1 agonist)
CC(C=CC1=C(C)CCCC1(C)C)=CC=CC(C)=CC(=O)Nc1ccc(O)cc1	HTT prom inh inconclusive (no result: p53null 39C kill, p53null 32C tox, DRV1 agonist)
CC[C@H](Nc1ncnc2nc[nH]c12)c1nc2cccc(F)c2c(=O)n1-c1ccccc1	HTT prom inh inconclusive (no result: p53null 39C kill, p53null 32C tox, DRV1 agonist)
CC(C)n1nc(-c2ccc3oc(N)nc3c2)c2c(N)ncnc21	HTT prom inh inconclusive (no result: p53null 39C kill, p53null 32C tox, DRV1 agonist)
CN(C)S(=O)(=O)N(CC(=O)NCCSc1ccc(Cl)cc1)c1ccccc1	DRV1 agonist 70
N#Cc1ccc(OC(=O)c2cc(-c3ccc4c(c3)OCCO4)on2)cc1	p53null 39C kill inconclusive, p53null 32C tox inconclusive, HTT-AS promoter inconclusive
CC(=O)Nc1ccc(S(=O)(=O)Nc2cccc(-c3ccc(N4CCCCCC4)nn3)c2)cc1	p53null 39C kill inconclusive, p53null 32C tox inconclusive (no result: HTT prom inh, HTT-AS promoter)
COc1cc(CNC(=O)c2ccc3nc(CCc4ccccc4)oc3c2)cc(OC)c1OC	HTT prom inh inconclusive
O=C(/C=C/c1ccccc1)Nc1nc(-c2cccs2)ns1	DRV1 agonist 80.8
COc1ccccc1C(=O)N1CCC(c2noc(-c3ccc(S(=O)(=O)N4CCCC4)cc3)n2)CC1	HTT prom inh 25µM
Cc1c(Cl)cccc1NC(=O)c1cc(-c2ccc3c(c2)OCO3)on1	none (no result: HTT prom inh, HTT-AS promoter)
CCc1c(C)sc2c1CCN(Cc1cccc(OC)c1)C2c1ccccc1 (configuration not stated)	p53null 39C kill inconclusive, HTT prom inh inconclusive, DRV1 agonist 61
Oc1ccc([C@@H]2Oc3ccc(O)cc3[C@@H]3CCC[C@@H]32)cc1	HTT prom inh inconclusive (no result: p53null 39C kill, p53null 32C tox, DRV1 agonist)
CC(=O)O[C@@H]1CC2C3CCc4cc(OC(=O)c5ccccc5)ccc4C3CCC2(C)[C@H]1OC(C)=O (some centres not stated)	none (no result: p53null 39C kill, p53null 32C tox)
Cn1c(C(=O)NCCc2ccccc2)cc2sc(Cl)cc21	p53null 39C kill 7.9µM, p53null 32C tox 11µM, HTT-AS promoter inconclusive
Cn1cnc(-c2cc3nccc(Oc4ccc(NC(=S)NC(=O)Cc5ccccc5)cc4F)c3s2)c1	none (no result: p53null 39C kill, p53null 32C tox, DRV1 agonist)
COc1ccc(-c2nc(CSCC(=O)N3CCN(c4cccc(C)c4C)CC3)c(C)o2)cc1OC	HTT prom inh 13µM
CSc1nn(Cc2cccc(F)c2)c(N(C(C)=O)C(C)=O)c1S(=O)(=O)c1ccccc1	HTT prom inh inconclusive, DRV1 agonist 83
Cc1ccc(/C=C/C(=O)Nc2ccc(S(N)(=O)=O)cc2)o1	none
CCOc1ccc(C(=O)Nc2ccc3nc(Nc4cccc(C(F)(F)F)c4)cc(C)c3c2)cc1OCC	none
COc1cccc(NC(=O)CSc2nnc3[nH]c(=O)cc(-c4ccccc4)n23)c1	p53null 39C kill inconclusive, p53null 32C tox inconclusive
O=C(O)CCCC[P+](c1ccccc1)(c1ccccc1)c1ccccc1	none (no result: p53null 39C kill, p53null 32C tox)
CC1=C(C(=O)OC2CCCC2)C(c2ccccc2Cl)CC(=O)N1 (configuration not stated)	HTT prom inh inconclusive
CN1CCc2c(n(Cc3ccc(C(=O)NO)cc3)c3ccccc23)C1	HTT prom inh inconclusive (no result: p53null 39C kill, p53null 32C tox, DRV1 agonist)
COc1cc(CNC(=O)c2ccc3nc(Cc4ccccc4)oc3c2)cc(OC)c1OC	HTT prom inh 14µM
CCCCCCn1c(/C=C/c2ccccc2)nc2ccccc21	p53null 39C kill 13µM, HTT-AS promoter inconclusive
COc1ccc2c(CNCCc3ccco3)c(C(=O)O)n(Cc3ccc(C)cc3)c2c1	DRV1 agonist 89.4
CCC(C(=O)NCCc1ccc(SC)cc1)n1nc(C)c2c(C)n(-c3ccc(C)cc3)nc2c1=O (configuration not stated)	HTT prom inh 35µM
COc1ccccc1N1CCN(c2ncnc3c2nc2n3CCCC2)CC1	HTT prom inh inconclusive, p53null 32C tox inconclusive, DRV1 agonist 63
Cc1cccc(/C=C/c2onc(C)c2S(=O)(=O)N2CCC(C(=O)N3CCCCC3)CC2)c1	HTT prom inh inconclusive
Nc1ncnc2c1ncn2Cc1c(F)cccc1Cl	none (no result: p53null 39C kill, p53null 32C tox)
COc1nccc(-c2c(-c3ccc(F)cc3)ncn2C2CCNCC2)n1	HTT prom inh inconclusive (no result: p53null 39C kill, p53null 32C tox, DRV1 agonist)
CC(C)c1ccc(OC(=O)c2cc(-c3ccc4c(c3)OCCO4)on2)cc1	p53null 39C kill 32µM, p53null 32C tox 13µM
Cc1ccc(C2C=C(c3ccc(Cl)cc3)Nc3nc(NS(=O)(=O)c4ccccc4)nn32)cc1 (configuration not stated)	DRV1 agonist 73
CCCCC1C(=O)N(c2ccccc2)N(c2ccc(O)cc2)C1=O (configuration not stated)	HTT prom inh inconclusive, DRV1 agonist 109 (no result: p53null 39C kill, p53null 32C tox)
c1ccc(CSc2ccc(-c3ccco3)nn2)cc1	p53null 39C kill inconclusive, p53null 32C tox 11µM (no result: HTT prom inh, HTT-AS promoter, DRV1 agonist)
Cc1ccc(NC(=O)c2cnc3cc(C)ccn3c2=O)c(C)c1	HTT-AS promoter 3.55µM
Cc1c(CNCCCc2ccccc2)c(C(=O)O)c(C)n1Cc1ccc(Cl)cc1	DRV1 agonist 95
O=C(Nc1ccc(OC(F)(F)F)cc1)c1sccc1NCc1ccnc2ccccc12	HTT-AS promoter inconclusive (no result: p53null 39C kill, p53null 32C tox, DRV1 agonist)
Cc1ccccc1Cn1c(SCc2ccc(C(=O)N3CCCCC3)cc2)nc2ccncc21	HTT prom inh inconclusive
Oc1ccc(CN2CCN(c3ccccc3)CC2)c2cccnc12	none (no result: HTT prom inh, HTT-AS promoter, DRV1 agonist)
COC(=O)c1c(C)oc2ccc(N(C(=O)c3ccncc3)S(=O)(=O)c3ccc(OC)cc3)cc12	p53null 39C kill inconclusive, HTT prom inh 2.2µM
CC(=O)Nc1ccc(S(=O)(=O)Nc2cccc(-c3ccc(N4CCC(C)CC4)nn3)c2)cc1	p53null 39C kill 3.16µM, p53null 32C tox 3.98µM (no result: HTT prom inh, HTT-AS promoter)
CCc1ccc(-n2c(SCc3ccccc3Cl)nc3[nH]ncc3c2=O)cc1	p53null 39C kill 17.8µM, p53null 32C tox inconclusive
COc1cc(OC)cc(C(=O)Nc2cc(-c3nc4ccccc4[nH]3)ccc2C)c1	none
Cc1ccc(-n2nc3c(=O)n(C(C)C(=O)NCc4ccc(OC(C)C)cc4)nc(C)c3c2C)cc1 (configuration not stated)	HTT prom inh 7.1µM
Cc1cccc(N2CCN(S(=O)(=O)c3csc(C(N)=O)c3)CC2)c1C	HTT prom inh 14.1µM
O=C(NCc1ccccc1Cl)C1CCC(CNS(=O)(=O)c2ccc(Br)s2)CC1 (configuration not stated)	p53null 39C kill inconclusive, DRV1 agonist 98.2
Cc1ccc2oc(=O)n(CCCOc3ccccc3Cl)c2c1	HTT-AS promoter inconclusive
CCc1nn(C(C)C(=O)N2CCN(c3ccccc3)CC2)c(=O)c2cc3occc3n12 (configuration not stated)	p53null 39C kill inconclusive
CS(=O)(=O)c1ccc(-c2cnc(N)c(C(=O)Nc3ccccc3)n2)cc1	none (no result: p53null 39C kill, p53null 32C tox, DRV1 agonist)
CCOC(=O)c1c(C)oc2nc(C)nc(N3CCN(c4cccc(C(F)(F)F)c4)CC3)c12	HTT prom inh 25µM
CCOC(=O)c1noc2ncn(CC(=O)Nc3cccc(C(F)(F)F)c3)c(=O)c12	DRV1 agonist 65
Fc1ccc(-n2ncc3c(N4CCCCCC4)ncnc32)cc1	p53null 39C kill 14µM, HTT prom inh inconclusive, p53null 32C tox inconclusive
CC1=C(C(=O)OC2CCCC2)C(c2c(Cl)cccc2Cl)CC(=O)N1 (configuration not stated)	HTT prom inh inconclusive, DRV1 agonist 82
